Residue numbers refer to the chain shown, from its start. The full ranking holds about 24,000 sequences; the median of “enrichment r” is about 0.99, and the highest 2% start at about 3.7. What follows is part of a selection rich in the highest values, with near analogues and random picks from the rest.
T1: UNK ZnF1-3 (human, UniProt Q9C0B0 31-174)
T1 sequence: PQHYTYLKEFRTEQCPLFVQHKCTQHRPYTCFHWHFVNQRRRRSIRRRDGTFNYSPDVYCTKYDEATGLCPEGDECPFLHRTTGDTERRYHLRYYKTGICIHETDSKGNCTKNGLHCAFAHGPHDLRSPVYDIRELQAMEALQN

B1: chr11:2981123:2981124:-_ENSG00000205531_ENST00000380542|hu_mus|FALSE|FALSE (ssRNA)
RNA: GGGAGUUCUACAGUCCGACGAUCCUUGUACGUUUUCGUCAGGACAGGAUUGGUGAAGUAGUCGUUGGGUUCAAAGUGAAACUCUAGCACAAAAGACAUAGGUUGUCCAGGGUCUGAAAACUUCACUUUAAUAUCCUGCAGAUGCAACAGAGGAUUGAGCAUCA
B2: chr6:155153589:155153590:+_ENSG00000213079_ENST00000417268|hu_hu|motif|central (ssRNA)
RNA: GGGAGUUCUACAGUCCGACGAUCAGUAACAUUGUCUACGCUUUGUCUUCCAGGAGCUAAAAAAGGUCUUUCUGGUUGACGGAAAAUAUCUCCUGGAGGAAAAGGUCCACGGGGUGGUGGAUGAAGAGCUGAAUCAAGUACCGACAACAGAGGAUUGAGCAUCA
B3: chr1:161298228:161298229:+_ENSG00000143252_ENST00000367975|hu_hu|motif|central (ssRNA)
RNA: GGGAGUUCUACAGUCCGACGAUCCAUGGGAAGAGACCAACUGUAGAUAGUAAUGUGGGGAGACAGAGGACGGUUUGAACCGGUAUUCUUAUUCCAGAACCGCUCCAUCUCUUCUUUGGCCGUGGUUCCCAAAGGAACAGCAUUCAACAGAGGAUUGAGCAUCA
B4: 32561585_32561705_2007_CDS_ENSG00000100852_ENST00000539826|human|control|control (ssRNA)
RNA: GGGAGUUCUACAGUCCGACGAUCUAGUUCUUGGGCAAGGCCAUCCUUCCCUAAAAUAAAAAGGUUAACUUUAUCUAUAUUGGUACUAUCGUGAUAUAAUCUUAAGCGGCCAUGAUCCAACUGUAAAAGACUACUAGCAAGUAACAACAGAGGAUUGAGCAUCA
B5: chr3:139076767:139076768:-_ENSG00000184432_ENST00000507777|hu_mus|motif|central (ssRNA)
RNA: GGGAGUUCUACAGUCCGACGAUCACUUUAAUCAUCCAGAAUAUCUUCAUCCAGAUUAAUGUCUGUUGUGUCAAUAUCCUCGGAUUCCAAGUUAUCCAAAUCAACUUCUAGUUCUAGUAAACUCUUUUCUUCUUUGUGGGUAGUCAACAGAGGAUUGAGCAUCA
B6: chr15:100049815:100049816:+_ENSMUSG00000023026_ENSMUST00000100203|mus_hu|motif|central (ssRNA)
RNA: GGGAGUUCUACAGUCCGACGAUCAAUGAGUUAAUAGAACACUGUCCAGCCAGAUGUUAAAUUUAAAAACGUAUAUCGGGUCGGACUUCAAAUAAAUAAAAAAACUUUAUACAUAAUUACACAGUACUGUAGUUUGAAUUUGACCAACAGAGGAUUGAGCAUCA
B7: chr5:38529146:38529147:-_ENSMUSG00000029126_ENSMUST00000031009|mus_mus|FALSE|FALSE (ssRNA)
RNA: GGGAGUUCUACAGUCCGACGAUCAGAAAAGCUAAAGUAGCCCUGGCUUACCCAAAAUUACAUUUCACUUUGCCCACUGGCUAAUAAAACAAAACAAAACAAAACAAAAAACCCAAACUGCACCUGCAUUCAGGGCUGUACGUGCAACAGAGGAUUGAGCAUCA
B8: chr1:58468927:58468928:-_ENSMUSG00000026034_ENSMUST00000148330|mus_mus|mus_mus_mus_hu_False|18_68 (ssRNA)
RNA: GGGAGUUCUACAGUCCGACGAUCAAUUACUGAAAAAGAUGUUCAUUACCUUAGCUAUGUACUUAAUUUAAUAAAGCACCCAAACAAAAUAAACAUGGCAAUAUAAAAAUGUUAAGAAAAUAACUUACUGUACAAAAUAACUUACAACAGAGGAUUGAGCAUCA
B9: chr1:58468927:58468928:-_ENSMUSG00000026034_ENSMUST00000148330|mus_mus|mus_mus_mus_hu_False|58_68 (ssRNA)
RNA: B8 RNA with C78U, C80U, C84A, A118U, A119U, A122C, C123A, U124A, U125A, A126G
B10: chr15:100049815:100049816:+_ENSMUSG00000023026_ENSMUST00000100203|mus_hu|FALSE|FALSE (ssRNA)
RNA: B6 RNA with G77U, G78A, G82U, G83A
B11: chr1:58468927:58468928:-_ENSMUSG00000026034_ENSMUST00000148330|mus_mus|mus_mus_mus_hu_False|68_68 (ssRNA)
RNA: B8 RNA with A118U, A119U, A122C, C123A, U124A, U125A, A126G
B12: chr15:100049815:100049816:+_ENSMUSG00000023026_ENSMUST00000100203|mus_mus|motif|central (ssRNA)
RNA: GGGAGUUCUACAGUCCGACGAUCAAUGAGUUAAUAGAACACUGUCCAGCCAGAUGUUAAAUUUAAAAAUGUAUAUCGGACCGGAUUUCAAAUAAAUAAAAAAACCUUUAUACAUAAUUACACAGUACUAUAGUUUGAAUUGGACAACAGAGGAUUGAGCAUCA
B13: chr1:58468927:58468928:-_ENSMUSG00000026034_ENSMUST00000148330|mus_mus|mus_mus_mus_hu_False|1_68 (ssRNA)
RNA: B8 RNA with A118U, A119U, A122C, C123A, U124A, U125A, A126G, U137A, A138G, U142G
B14: chr10:33190432:33190433:-_ENSG00000150093_ENST00000302278|hu_mus|hu_hu_hu_mus_True|28_68 (ssRNA)
RNA: GGGAGUUCUACAGUCCGACGAUCUACAUUUUCCAAACCUGCAUGUGAAUAAAACCCUGGCCACAGAGCCCUAAAGCUACCCUACUGUGACUAAGAUGCUGCUGCUGUUGCAUUCAGGUUGCAAAAUCCGCCUGAGUAGGAUUCCAACAGAGGAUUGAGCAUCA
B15: chr5:38529174:38529175:-_ENSMUSG00000029126_ENSMUST00000031009|mus_mus|FALSE|FALSE (ssRNA)
RNA: GGGAGUUCUACAGUCCGACGAUCGAAAAGCUAAAGUAGCCCUGGCUUACCCAAAAUUACAUUUCACUUUGCCCACUGGCUAAUAAAACAAAACAAAACAAAACAAAAAACCCAAACUGCACCUGCAUUCAGGGCUGUACGUGCCAACAGAGGAUUGAGCAUCA
B16: chr1:58468927:58468928:-_ENSMUSG00000026034_ENSMUST00000148330|mus_mus|mus_mus_mus_hu_False|28_68 (ssRNA)
RNA: GGGAGUUCUACAGUCCGACGAUCAAUUACUGAAAAAGAUGUUCAUUACCUUAGCUAUGUACUUAAUUUAAUAAAGCACCCAAACAAAAUAAACAUGGCAAUAUAAAAAGCUAUACAAUUUACAAAGCUGUACAAAAUAACUUACAACAGAGGAUUGAGCAUCA

What follows are binders tested against T1, UNK ZnF1-3 (assay: nsRBNS (natural sequence RNA bind-n-seq); RBNS binding buffer (assumed for nsRBNS): 25 mM Tris pH 7.5, 150 mM KCl, 3 mM MgCl2, 0.01% Triton X-100, 500 ug/ml BSA, 20 U/ml SUPERase-In, 4 C; UNK is unkempt and MSI1 is Musashi-1; names of the RNAs are library labels; protein concentration not given here; high values mean tight binding).

Binder | binding signal [enrichment R]
B1 | 0.872
B2 | 0.663
B3 | 1.08
B4 | 1.31
B5 | 0.449
B6 | 4.96
B7 | 4.49
B8 | 3.68
B9 | 3.76
B10 | 1.95
B11 | 1.87
B12 | 2.23
B13 | 1.68
B14 | 1.01
B15 | 1.5
B16 | 0.868

Source: paper PMC12136788
